Bioassay records (PubChem BioAssay)
KCNQ2 inh: KCNQ2 (rat) channel inhibition; O88943; CHO-K1 KCNQ2, FluxOR thallium flux, 20 min; active compounds read low; B-score at 10 µM; 310,000 compounds, 1.1% hits;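 active = fluorescence ratio B-score at most minus 3 library SDs, with starting brightness B-score within 2 library SDs, cut at about -5.5 in these data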
KCNQ2 pot: potentiators of rat KCNQ2 potassium channel. O88943. 310,000 compounds, 0.54% hits. B-score at 10 µM. CHO-K1 KCNQ2, FluxOR thallium flux fluorescence; active compounds read high;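 active = fluorescence ratio B-score at least 3 SD of library B-scores, with initial fluorescence B-score within 3 of them, cut at about 5.3 in these data; same plate scores as AID 2156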;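 note: B-score of peak minus minimum over baseline fluorescence ratio after K+ and Tl+ stimulus; positive B-score means potentiation of KCNQ2 with more thallium influx and brighter signal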
Kir21 confirm: confirmation of mouse Kir2.1 potassium channel inhibitors. shares compounds with KCNQ2 pot. Kir2.1-expressing cells, FluxOR thallium flux fluorescence; active compounds read low. Tl flux remaining, % of negative control (active compounds read low), % at 10 µM. 2,300 compounds, 41% hits. AID 2032;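 active = Primary-screen hit whose thallium flux fell at least 3 control SD below untreated wells in both duplicates, with normal baseline fluorescence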;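 note: 0% = blank wells without stimulus and 100% = stimulated no-compound controls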
HEK293 Tl flux: parental HEK293 activity in Kir2.1 inhibitor counter-screen; FluxOR signal as % of negative control (100 = no effect), % at 10 µM; shares compounds with KCNQ2 pot; parental HEK293 cells, FluxOR thallium flux fluorescence; 0% = unstimulated blank wells; 2,300 compounds, 19% hits; AID 2105;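 active = dye signal at least 3 control SD above or below untreated wells in both duplicates, raw fluorescence within 3, either direction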;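 note: percent is based on the flux ratio of peak minus minimum fluorescence over baseline F0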
CHO-K1 Tl ctr: alters thallium flux in parental CHO-K1 cells, KCNQ2 counter-screen. shares compounds with KCNQ2 pot. FluxOR thallium flux fluorescence; zero = vehicle mean+3SD, 100% = vehicle-minus-blank window. activity increase over 3SD of controls, % at 10 µM. 1,200 compounds, 43% hits;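 active = signal rise of at least 3 SD above the untreated control mean, in both duplicate wells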;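 note: counter screen of KCNQ2 potentiator hits so any rise reflects channel-independent effects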
KCNQ1 pot spec: tests whether KCNQ2 potentiators also act on human KCNQ1; 1,200 compounds, 28% hits; AID 2283; CHO KCNQ1 stable, FluxOR thallium flux fluorescence; beyond 3SD, as % of vehicle-control signal; activation over 3SD threshold, % at 10 µM; shares compounds with KCNQ2 pot;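 active = fluorescence ratio rise of at least 3 SD of vehicle wells above their mean, in both replicate wells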;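 note: 0% = vehicle mean plus 3 SD and 100% = vehicle minus unstimulated blank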
KCNQ2 pot conf: rat KCNQ2 channel potentiator confirmation; shares compounds with KCNQ2 pot; CHO-KCNQ2 cells, FluxOR thallium flux fluorescence; potentiation, less the hit threshold, % at 10 µM; 1,200 compounds, 68% hits;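 active = fluorescence ratio rising 3 SD or more over the vehicle control mean in both replicates, plus primary screen hit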;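 note: peak minus minimum thallium fluorescence divided by baseline after K/Tl stimulus; 0% = vehicle mean plus 3 SD and 100% = vehicle minus unstimulated blank difference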
Kir21 spec: selectivity of KCNQ2 potentiators: effect on mouse Kir2.1; shares compounds with KCNQ2 pot; HEK293 Kir2.1, FluxOR thallium flux fluorescence; activity over 3SD threshold, % at 10 µM; 1,200 compounds, 2% hits; AID 2345;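 active = fluorescence ratio rise of at least 3 SD above the vehicle-control mean, seen in both replicates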;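 note: 0% = vehicle mean plus 3 SD and 100% = vehicle minus no-stimulus blank window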
KCNQ2 W236L pot: potentiates the retigabine-insensitive rat KCNQ2 W236L mutant channel. shares compounds with KCNQ2 pot. CHO KCNQ2-W236L, automated patch clamp current. current increase over 3SD of negative controls (%), active compounds read high, % at 25 µM. 940 compounds, 10% hits;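 active = current increase at least 3 SD of the untreated controls above them in both duplicate recordings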
Starred values were filed as active, the others as inactive; i = inactive; nt = not tested or not shown. In the library only some 1.6% were active in any assay of this set; here they are far more common.

SMILES	KCNQ2 inh	KCNQ2 pot	Kir21 confirm	HEK293 Tl flux	others
CCCCN(Cc1ccco1)S(=O)(=O)c1csc(C(N)=O)c1	i	nt	48%*	i
Cc1ccnc(Nc2nc(-c3sc(C)nc3C)cs2)c1	i	2.9	nt	nt
Cc1ccc(NC(=O)c2cc(-c3ccccc3)nn2-c2ccccc2)c(Br)c1	i	nt	nt	nt
Nc1ncnc(N2CCc3ccccc32)c1[N+](=O)[O-]	i	1.4	nt	nt
COC(=O)c1sccc1NC(=S)NCc1ccc(Cl)cc1	i	7.2*	i	212%*	CHO-K1 Tl ctr=2.7*;KCNQ1 pot spec=-20;KCNQ2 pot conf=38*;Kir21 spec=-22;KCNQ2 W236L pot=i
Cc1cc(=O)n2nc(N3CCCC(C(=O)NCc4cccc(Br)c4)C3)sc2n1 (configuration not stated)	i	nt	nt	nt
Cc1nn(C)c(Sc2ccccc2N)c1[N+](=O)[O-]	i	nt	nt	nt
CCOc1cc(N2CCOCC2)c(OCC)cc1NC(=O)Cc1cccc2ccccc12	i	8.2*	i	i	CHO-K1 Tl ctr=2.4*;KCNQ1 pot spec=26*;KCNQ2 pot conf=9.3*;Kir21 spec=-41;KCNQ2 W236L pot=i
CCc1nc(SCC(=O)N2CCN(c3ccccc3)CC2)c2oc3ccccc3c2n1	i	nt	nt	nt
Cc1ccc2nc(SCC(=O)c3cc(C)n(C)c3C)[nH]c2c1	i	nt	nt	nt
CC(NS(=O)(=O)c1ccc2c(c1)OCCO2)c1ccccc1 (configuration not stated)	i	0.93	nt	nt
CCOC(=O)COc1nc2c(c(-c3ccco3)c1C#N)CCc1ccccc1-2	i	10*	i	i	CHO-K1 Tl ctr=48*;KCNQ1 pot spec=84*;KCNQ2 pot conf=-11;Kir21 spec=-28;KCNQ2 W236L pot=i
COc1ccc([N+](=O)[O-])cc1/C=N/NC(=O)CNC(=O)c1cccc(F)c1	i	nt	nt	nt
CCOC(=O)C1CCN(C(=O)Cn2c(=O)oc3cc(S(=O)(=O)N4CCCC4)ccc32)CC1	i	0.13	nt	nt
CC(=O)Nc1ccc(SCC(=O)N(C)C2CCS(=O)(=O)C2)cc1 (configuration not stated)	i	nt	nt	nt
COC(=O)n1c(=S)oc2cc(Cl)ccc21	i	8.4*	i	i	CHO-K1 Tl ctr=28*;KCNQ1 pot spec=-18;KCNQ2 pot conf=-10;Kir21 spec=-26;KCNQ2 W236L pot=i
O=C(CN(Cc1ccc(Cl)cc1)C(=O)CNS(=O)(=O)c1ccc(F)cc1)NCC1CCCO1 (configuration not stated)	i	1.8	nt	nt
Cc1ccc(NC(=O)CC(O)(C(F)(F)F)C(F)(F)F)cc1	i	9.7*	i	i	CHO-K1 Tl ctr=-6;KCNQ1 pot spec=-13;KCNQ2 pot conf=36*;Kir21 spec=-23;KCNQ2 W236L pot=3.0%*
O=C(Cn1nnc2ccccc21)Nc1ccc(Cl)cn1	i	0.36	nt	nt
O=C(CCC1CCCC1)Nc1cccc(Cc2ccncc2)c1	i	6.3*	i	i	CHO-K1 Tl ctr=94*;KCNQ1 pot spec=-6;KCNQ2 pot conf=-10;Kir21 spec=-30
CN(C)CC/C=C1\c2ccccc2Sc2ccc(Cl)cc21	i	0.23	26%*	i
Cc1ccc(-n2cccc2C(=O)NS(=O)(=O)c2ccc(C)cc2)cc1	i	0.75	nt	nt
CC(=O)c1ccc(NC(=O)CSc2ccc(-c3ccc(-n4cccn4)cc3)nn2)cc1	i	0.41	nt	nt
CCC1(c2ccc(F)cc2)NC(=O)N(CC(=O)N(C)C2CCS(=O)(=O)C2)C1=O (configuration not stated)	i	0.91	nt	nt
CC(=O)c1ccc(NC(=O)COC(=O)CCc2ccc(S(=O)(=O)N3CCOCC3)cc2)cc1	i	1.8	nt	nt
COc1ccc2nc(NCc3ccccc3)[nH]c2c1	i	0.44	nt	nt
Cc1nc2ccc(Br)cc2c(-c2ccccc2)c1C(=O)O	i	nt	nt	nt
CS(=O)(=O)c1ccc(C(=O)N(CCc2ccccc2)Cc2ccccc2)cc1	i	nt	nt	nt
